CHO-K1 Ca antag: M1 antagonist counterscreen hit in parental CHO-K1 cells. inhibition, % at 3 µM. ATP-induced calcium, Fluo-8 fluorescence. 360,000 compounds, 0.6% hits;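 active = inhibition above a per-plate cutoff, the plate's mean sample inhibition plus 3 SD, cut at about 24% in these data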;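 also: 0% = DMSO plus EC80 ATP and 100% = DMSO alone without ATP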
CHRM1 agonist: activates human CHRM1 receptor | CHO-K1 hM1, Fluo-8 calcium fluorescence, agonist mode; 0% DMSO, 100% acetylcholine EC100 | activation, % at 3 µM | 360,000 compounds, 0.33% hits | AID 588814;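 active = activation above the run's mean compound activation plus 3 SD, cut at about 16% in these data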;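 also: peak over basal fluorescence ratio within a 140 s kinetic read after compound addition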
Target sequence (P11229 whole entry, looked up): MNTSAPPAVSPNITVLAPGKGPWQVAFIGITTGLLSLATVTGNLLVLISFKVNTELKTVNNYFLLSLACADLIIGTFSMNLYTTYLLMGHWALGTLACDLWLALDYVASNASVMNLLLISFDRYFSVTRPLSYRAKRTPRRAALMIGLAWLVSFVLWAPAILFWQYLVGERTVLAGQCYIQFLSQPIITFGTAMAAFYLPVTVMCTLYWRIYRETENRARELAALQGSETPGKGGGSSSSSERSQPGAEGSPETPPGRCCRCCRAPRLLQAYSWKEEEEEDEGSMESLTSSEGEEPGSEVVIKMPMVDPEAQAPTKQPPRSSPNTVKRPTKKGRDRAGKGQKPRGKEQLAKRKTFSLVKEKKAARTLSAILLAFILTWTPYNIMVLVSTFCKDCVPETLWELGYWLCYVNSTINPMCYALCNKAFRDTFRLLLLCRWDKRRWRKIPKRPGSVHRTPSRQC
CHO-K1 Ca PAM: counter-screen for M1 PAMs: effect in parental CHO-K1 cells; ATP EC20, Fluo-8 calcium fluorescence; 0% at ATP EC20, 100% at ATP max; activation, % at 3 µM; 360,000 compounds, 0.02% hits;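 active = activation above the run cutoff, the mean activation of all test compounds plus 3 SD, cut at about 40% in these data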;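 also: peak over basal fluorescence ratio in a 140 s read after ATP addition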
M1 ag parental: M1 agonist counterscreen hit in parental CHO-K1 cells. activation, % at 3 µM. 360,000 compounds, 0.48% hits. Fluo-8 calcium fluorescence; scaled to maximal ATP response, vehicle zero; in the data active = activation above about 15%;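 also: untransfected CHO-K1 host cells lacking M1 receptor as counterscreen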
CHRM1 PAM: positive allosteric modulators of human M1 muscarinic receptor; P11229; 360,000 compounds, 0.088% hits; AID 588819; activation, % at 3 µM; CHO-K1 hM1, Fluo-8 calcium fluorescence, ACh EC20; 0% = ACh EC20, 100% = maximal ACh; in the data active = activation above about 19%, passing the limit was not always enough
M1 antag: human CHRM1 antagonism; P11229; CHO-K1 hM1, Fluo-8 calcium fluorescence, ACh EC80 antagonist; inhibition, % at 3 µM; 360,000 compounds, 1.3% hits;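 active = percent inhibition above its own plate's cutoff, namely the mean of that plate's compound wells plus 3 SD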;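 also: peak over basal fluorescence ratio during 140 s after agonist addition; 0% = ACh EC80 plus DMSO and 100% = DMSO alone without agonist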
Numbers without * were called inactive; nt = no result given. In the library only some 2.3% were active in any assay of this set; here they are far more common.

SMILES	CHO-K1 Ca antag	CHRM1 agonist	CHO-K1 Ca PAM	M1 ag parental	CHRM1 PAM	M1 antag
Cc1ccccc1OCC(=O)NCC(c1ccco1)N1CCCCC1 (stereo not drawn)	8	-7	-13	0	-13	28*
CN(CC(=O)Nc1ccccc1Cl)C(=O)c1cccc(S(=O)(=O)N2CCN(c3ccc(F)cc3)CC2)c1	22	7	-15	5	-4	19
CCCCn1nnnc1C(c1ccccc1OC(F)(F)F)N1CCN(C/C=C/c2ccccc2)CC1 (stereo not drawn)	-16	-8	1	0	-25	16
COc1cccc(CN(C)C(=O)c2cc(COc3ccc(-n4cncn4)cc3)on2)c1	-3	2	-20	16*	-10	12
O=S(=O)(NCc1ccccc1)c1ccc(S(=O)(=O)N(Cc2cccs2)CC2CCCO2)cc1 (stereo not drawn)	28*	-1	-7	0	-1	-3
O=C(CCCNC(=O)c1ccc(Cl)cc1)Nc1ncccc1O	11	10	-20	0	26*	-17
CCN(CC)c1ccc(/C=N/NC(=O)CNC(=O)c2ccc3c(c2)OCCO3)cc1	-21	-11	3	-1	31*	-35
COc1cc(/C=C2\SC(=S)N(C(Cc3ccccc3)C(=O)O)C2=O)ccc1O (stereo not drawn)	3	7	-8	15*	1	-2
CCC(C(=O)NC1CCCCC1)n1c(SCc2cccc(F)c2)nc2ccncc21 (stereo not drawn)	-9	-11	15	2	-30	45*
CC(CN1CCCCC1)OC(=O)c1cc2ccccc2o1 (stereo not drawn)	-4	-5	10	1	-17	37*
Cc1ccc(S(=O)(=O)N/N=C/c2ccc(OC3CSC3)cc2)cc1	17	29*	11	17*	-4	37*
CCOC(=O)[C@]12CCC=C1N(CCC1=CCCCC1)C(=O)[C@H](CC(=O)N1CCSCC1)C2	-14	nt	14	0	nt	nt
COc1ccc(C(=O)COC(=O)CNC(=O)c2ccccc2)cc1F	-10	-2	5	1	2	0
Cn1cccc1C(=O)NCC(c1ccc(F)cc1)N1CCOCC1 (stereo not drawn)	-14	1	-6	0	26*	-25
NC(=O)c1ccsc1NC(=O)COC(=O)CCCOc1ccccc1	17	3	-3	14	-13	27
Clc1ccc(CN2CCC(Cc3ccccc3)CC2)cc1	4	-15	-6	0	-28	45*
CCc1nc(SCC(=O)c2cccs2)c2oc3ccccc3c2n1	26*	-2	-8	0	-9	21
COCCN(C(=S)Nc1c(C)cccc1C)C(C)c1ccco1 (stereo not drawn)	0	-4	12	0	6	-7
Cc1ccc(C(=O)Nc2cccc3cccnc23)cc1C	10	10	-11	0	17	7
CC(=O)c1ccc(NC(=O)c2ccc(S(=O)(=O)N3CCCC3)cc2)cc1	20	-7	-13	1	-10	13
COCCn1c(C)cc(/C=C(\C#N)C(=O)OCC(=O)N(C)c2c(N)n(Cc3ccccc3)c(=O)[nH]c2=O)c1C	-11	-3	6	1	6	-5
CC(=O)c1ccc(N2CCN(c3ccccc3O)CC2)c([N+](=O)[O-])c1	14	0	-7	19*	-25	37*
COc1cc(CN2CCCC(C(=O)N3CCc4ccccc4C3)C2)cc(OC)c1OC (stereo not drawn)	-10	-5	-6	1	-4	15
O=C(NCC1COc2ccccc2O1)C1CCCN(S(=O)(=O)c2cccc3cccnc23)C1 (stereo not drawn)	25*	1	2	1	8	-1
O=C(Oc1cccc(C(=S)N2CCOCC2)c1)c1cccc([N+](=O)[O-])c1	-8	-9	24	2	2	-1
CCOC(=O)c1csc(N)c1-c1ccc([N+](=O)[O-])cc1	0	-4	-5	0	23	0
COc1ccccc1NC(=O)Cn1nnc(-c2ccccc2NS(=O)(=O)c2ccccc2)n1	28*	-2	-6	9	-9	24
CC(CCc1ccc(O)cc1)N(C)CCc1ccccc1 (stereo not drawn)	-28	-14	1	1	-30	56*
